Sfp inh: qHTS Assay for Inhibitors of Bacillus subtilis Sfp phosphopantetheinyl transferase (PPTase). Biochemical Sfp PPTase activity, qHTS. Potency, µM, for the others: largest response in the series, negative = inhibition, actives largely listed as inhibitors. 3.5% of 310,000 active;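 also: the enzyme is Sfp with the accession as filed and its product quenches rhodamine fluorescence; 0% = enzyme reaction without inhibitor and -100% = no enzyme wells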
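Reaction rates are the 30-min fluorescence difference (ex 525, em 598 nm) in wells containing 15 nM Sfp, 5 uM rhodamine-CoA and 12.5 uM BHQ-2-YbbR at pH 7.6 with 10 mM MgCl2.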
JMJD2A Tudor inh: qHTS Assay for Inhibitors of JMJD2A-Tudor Domain. Lysine-specific demethylase 4A (Homo sapiens), O75164. AlphaScreen JMJD2A-Tudor / H3K4me3 peptide binding. Potency, µM (doses to about 114 µM), for inactives: at the top dose activity change, negative = inhibition, actives largely listed as inhibitors. 4.4% of 390,000 active; also: % is scaled to controls: 0 for no effect and ±100 for the full control effect; nearly all actives have a fitted effect of over 50% in size
G9a block: qHTS Assay for Inhibitors of Histone Lysine Methyltransferase G9a; 8.8% of 350,000 active; Potency, µM (series often up to 102 µM), for inactives: top-dose activity, negative = inhibition, actives largely listed as inhibitors; AID 504332, 2011; Histone-lysine N-methyltransferase EHMT2 (Homo sapiens), Q96KQ7; G9a H3K9 monomethylation, AlphaScreen, 2 h; also: % is scaled to controls: 0 for no effect and ±100 for the full control effect; nearly all actives have a fitted effect of over 75% in size
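Chemiluminescent proximity detection of H3K9 monomethylation, read after 10 min bead incubation in the dark. Reaction: 20 nM G9a, 500 nM biotin-H3K9 peptide, 20 uM SAM cofactor, 2 h, room temperature, following 15 min enzyme-compound preincubation.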
BAZ2B block: qHTS Assay for Inhibitors of BAZ2B; Potency, µM (series often up to 114 µM), without a hit: at the top dose activity change, negative = inhibition, hits mostly inhibitors; AlphaScreen BAZ2B-H3K14Ac peptide displacement; AID 504333, 2011; 4.4% of 360,000 active; also: % is scaled to controls: 0 for no effect and ±100 for the full control effect; nearly all actives have a fitted effect of over 60% in size
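BAZ2B 50 nM plus b-H3(5-23)K14Ac 50 nM, PBS pH 7.4/0.01% Tween-20, 30 min RT; compound added (max 110 uM), 30 min RT; streptavidin donor/Ni-chelate acceptor beads 10 ug/mL final, 20 min dark; AlphaScreen read.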
HP1b chromo inh: HTS for Inhibitors of HP1-beta Chromodomain Interactions with Methylated Histone Tails; AID 540317, 2011; 0.56% of 390,000 active; Chromobox protein homolog 1 (Homo sapiens), P83916; Potency, µM (doses to about 114 µM), without a hit: at the top dose activity change, negative = inhibition, most hits filed as inhibitors; AlphaScreen HP1-beta / biotin-H3K9me3 peptide binding; also: nearly all actives have a fitted effect of over 70% in size
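HP1-beta protein (50 nM final) preincubated 30 min at room temperature with biotinylated H3(1-18)K9me3 peptide (50 nM) in PBS pH 7.4, 0.01% Tween-20, then compound added for 30 min. AlphaScreen streptavidin donor/nickel chelate acceptor beads (10 ug/mL final), 30 min dark, luminescence read.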
Active calls of the source: *; [ ] = another dose, or the depositor's remark. Compounds with a hit are over-represented: about 12% of the library has one in this group of screens. Calls follow the shape of the dose curve; as a rule, active = well fitted curve in the direction sought with a large enough effect; inconclusive = small, poorly fitted or top-dose-only effect, or another doubt; inactive = no such curve, though single readings can be large; an effect the other way counts as inactive or inconclusive. Potency is read from the fitted curve at half-maximal effect.

Results for O=C(CCc1nc2ccccc2[nH]1)N1CCc2ccccc2C1 ?
Sfp inh: 5%; JMJD2A Tudor inh: -21%; G9a block: 89µM*; BAZ2B block: 5%; HP1b chromo inh: 14%

Results for O=C(COc1cccc(C(F)(F)F)c1)NCC(c1ccco1)N1CCCCC1 (stereo not drawn) ?
JMJD2A Tudor inh: -6%; G9a block: -27%; BAZ2B block: -27%; HP1b chromo inh: 12%

Results for COc1cccc(/C=C/C(=O)OCC(=O)NC2CCCCCCC2)c1 ?
JMJD2A Tudor inh: -3%; HP1b chromo inh: 37%

How did COc1ccc(CN2CCN(C(=O)c3cc(OC)c(OC)c(OC)c3)CC2)cc1OC do in these assays?
Sfp inh: -30%; JMJD2A Tudor inh: 2.5µM*; G9a block: 10µM*; BAZ2B block: inconclusive; HP1b chromo inh: -52%

How did O=[N+]([O-])c1ccc(-c2csc(Nc3ccccc3)[n+]2Cc2ccccc2)cc1 do in these assays?
Sfp inh: -10%; JMJD2A Tudor inh: 18µM*; G9a block: inconclusive; BAZ2B block: 40µM*; HP1b chromo inh: 16µM*

What do the screens show for `COC(=O)c1cc(S(=O)(=O)N2CCOCC2)ccc1Sc1ccccc1N`?
Sfp inh: -21%; JMJD2A Tudor inh: -22%; G9a block: 20µM*; BAZ2B block: -7%; HP1b chromo inh: 2%

What do the screens show for `CCN(CC)C(=O)CSc1nnc(COc2ccc(OC)cc2)n1N`?
Sfp inh: 7%; JMJD2A Tudor inh: -11%; G9a block: 5%[0.501 µM]; BAZ2B block: 2%; HP1b chromo inh: 12%

What do the screens show for `CCc1ccc2c(COC(=O)c3n[nH]c4ccccc34)cc(=O)oc2c1`?
Sfp inh: -9%; JMJD2A Tudor inh: inconclusive; G9a block: 35µM*; BAZ2B block: -2%; HP1b chromo inh: 41%

How did Cn1nc(-c2ccccn2)nc2c(=O)n(C)c(=O)nc1-2 do in these assays?
Sfp inh: 50µM*; JMJD2A Tudor inh: 11µM*; G9a block: 14µM*; BAZ2B block: 10µM*; HP1b chromo inh: 20%

How did CCC(CC)C(=O)Nc1cccc(-c2nc3ccccc3s2)c1 do in these assays?
JMJD2A Tudor inh: -13%; G9a block: inconclusive; BAZ2B block: -30%; HP1b chromo inh: 27%

How did CSc1ccc(S(=O)(=O)Nc2ccc(S(=O)(=O)Nc3ccc(C)cc3)cc2)cc1 do in these assays?
Sfp inh: 15%; JMJD2A Tudor inh: inconclusive; G9a block: -33%[59 µM]; BAZ2B block: -31%; HP1b chromo inh: 0%

Results for Cc1c(C2C(C#N)=C(N)N(c3ccccc3C#N)C3=C2C(=O)CCC3)cnn1C (stereo not drawn) ?
Sfp inh: -20%; JMJD2A Tudor inh: inconclusive; G9a block: -44%[59 µM]; BAZ2B block: inconclusive; HP1b chromo inh: 28%

How did CN(C)S(=O)(=O)c1ccc(N2CCCC2)c(C(=O)Nc2ccccc2F)c1 do in these assays?
JMJD2A Tudor inh: -4%; G9a block: inconclusive; BAZ2B block: 4%; HP1b chromo inh: 16%

How did O=[N+]([O-])c1ccc(C(c2sc3nc(-c4ccco4)nn3c2O)N2CCN(Cc3ccccc3)CC2)cc1 (stereo not drawn) do in these assays?
JMJD2A Tudor inh: inconclusive; G9a block: inconclusive; BAZ2B block: inconclusive; HP1b chromo inh: -14%

How did COc1ccc(-c2noc(CSc3nc4sc(C)c(C)c4c(=O)n3-c3ccccc3)n2)cc1OC do in these assays?
Sfp inh: inconclusive; JMJD2A Tudor inh: -7%; G9a block: -29%; BAZ2B block: 5%; HP1b chromo inh: 0%

Results for O=C(Nc1cc(Cl)ccc1-n1cncn1)c1cccs1 ?
JMJD2A Tudor inh: -13%; G9a block: 45µM*; BAZ2B block: 7%; HP1b chromo inh: 19%

How did COC1=CC(=O)C(O)=C(CCCCCCC/C=C/CCCCCCCC2=C(O)C(=O)C=C(OC)C2=O)C1=O do in these assays?
JMJD2A Tudor inh: 45µM*; HP1b chromo inh: inconclusive

What do the screens show for `N#C/C(=C\c1cccs1)C(=O)Nc1nccs1`?
Sfp inh: 8%; JMJD2A Tudor inh: 20µM*; G9a block: 10%[12.7 µM]; BAZ2B block: 50µM*; HP1b chromo inh: -18%

What do the screens show for `Cc1ccc(S(=O)(=O)Nc2ccc(N=Nc3ccc(O)cc3)cc2)cc1`?
Sfp inh: -30%; JMJD2A Tudor inh: inconclusive; G9a block: -19%[59 µM]; BAZ2B block: 45µM*; HP1b chromo inh: inconclusive

Results for COC(=O)/C(=C\C=C\c1ccccc1)NC(=O)c1ccccc1 ?
Sfp inh: -6%; JMJD2A Tudor inh: 25µM*; G9a block: -15%; BAZ2B block: -4%; HP1b chromo inh: -3%

What do the screens show for `CC1CCCC(C)N1CC(O)COc1ccc(Cl)cc1` (stereo not drawn)?
Sfp inh: -7%; JMJD2A Tudor inh: 1%; G9a block: -28%[59 µM]; BAZ2B block: 1%; HP1b chromo inh: 59%

Results for CCSC1=NC(=O)/C(=C2/C=Cc3ccccc3N2CC)S1 ?
Sfp inh: inconclusive; JMJD2A Tudor inh: 28µM*; G9a block: inconclusive; BAZ2B block: 7.1µM*; HP1b chromo inh: inconclusive

How did CCCCN1C(N)=NC[C@@H]1CCCCN do in these assays?
JMJD2A Tudor inh: -10%; HP1b chromo inh: 60%

How did CCc1ccc2c(c1)NC(c1ccc(OC)cc1)=NC(c1ccncc1)=N2 do in these assays?
JMJD2A Tudor inh: 50µM*; G9a block: -8%[59 µM]; BAZ2B block: inconclusive; HP1b chromo inh: inconclusive

What do the screens show for `CS(=O)(=O)N(Cc1ccccc1)c1ccc(C(=O)N2CCN(c3cccc(Cl)c3)CC2)cc1`?
Sfp inh: 8%; JMJD2A Tudor inh: -21%; G9a block: 11%[59 µM]; BAZ2B block: 1%; HP1b chromo inh: 10%

High-throughput results deposited in PubChem BioAssay by National Center for Advancing Translational Sciences (NCATS).
